# Where “and” joins values, the source holds several entries; their conditions need not be identical. Identical values can stand only once. In all, about 73,000 compounds went through this assay and about 350 (0.48%) were called active. About 17% were inconclusive and are not listed. This is one part of a sample in which actives are shown more often than they occur. Calls follow the shape of the dose curve; as a rule, active = well fitted activation curve with a large enough effect in the main read-out, with a control signal flat (not every such curve was filed as active); inconclusive = small, poorly fitted or top-dose-only effect, or a change in a side signal; inactive = no such curve, though single readings can be large or run the other way; reference of the percent scale not stated here.
# Columns and labels:
# [1] = qHTS Assay for Agonists of the Thyroid Stimulating Hormone Receptor; settings: HEK293-CNG-TSHR cells, membrane potential dye, cAMP; measured here: parental cells max response;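 also: the control signal comes from parental cells without the receptor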
# In short: (§1)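 HEK 293 cells stably expressing TSHR and a modified CNG channel, with CNG-only parental cells as counterscreen, were preloaded 60 min at room temperature with membrane potential dye containing 100 uM RO 20-1724. Compound exposure was 30 min, and depolarization was read as fluorescence at 590 nm.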
# [2] = target: Thyrotropin receptor (Homo sapiens) (UniProt P16473); experiment: as above; settings: HEK293-CNG-TSHR cells (CNG channel as cAMP sensor), membrane potential dye, cAMP; series mostly up to 57.1 µM
# Chain of Thyrotropin receptor (Homo sapiens) (P16473 whole entry, looked up): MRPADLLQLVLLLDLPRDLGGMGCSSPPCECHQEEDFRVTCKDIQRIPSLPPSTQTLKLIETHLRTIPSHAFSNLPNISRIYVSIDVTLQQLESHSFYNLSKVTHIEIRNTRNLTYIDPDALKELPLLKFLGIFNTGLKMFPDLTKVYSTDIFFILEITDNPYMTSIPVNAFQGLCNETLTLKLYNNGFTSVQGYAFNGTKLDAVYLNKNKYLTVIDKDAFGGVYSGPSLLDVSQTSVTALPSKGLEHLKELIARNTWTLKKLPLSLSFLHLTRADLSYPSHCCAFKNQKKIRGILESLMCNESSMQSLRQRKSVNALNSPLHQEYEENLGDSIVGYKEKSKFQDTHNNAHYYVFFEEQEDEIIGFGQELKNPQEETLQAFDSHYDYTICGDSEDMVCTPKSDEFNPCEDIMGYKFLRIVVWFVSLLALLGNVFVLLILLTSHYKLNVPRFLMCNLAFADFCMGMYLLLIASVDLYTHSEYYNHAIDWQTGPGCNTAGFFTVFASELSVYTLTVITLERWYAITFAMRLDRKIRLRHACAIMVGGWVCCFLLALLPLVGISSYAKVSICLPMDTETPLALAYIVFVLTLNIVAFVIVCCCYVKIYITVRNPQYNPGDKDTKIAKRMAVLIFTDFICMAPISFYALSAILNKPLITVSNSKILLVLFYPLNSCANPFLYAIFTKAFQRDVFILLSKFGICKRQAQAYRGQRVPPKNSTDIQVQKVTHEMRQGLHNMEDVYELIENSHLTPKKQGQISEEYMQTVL
# In short: as §1
# Potency is read from the fitted curve at half-maximal effect.
Structure (SMILES),activation [1],Potency [2],activation [2]
COc1ccc(OC)c(Nc2nc(-c3ccc(O)c(O)c3)cs2)c1,-4.42%,inactive,–
CCc1cc(=O)oc2cc(OCC(=O)N3CCCc4ccccc43)ccc12,-4.75%,25.1 µM (active),–
O=C(Cl)c1ccccc1[N+](=O)[O-],27%,inactive,–
C=CCn1cnc2scc(-c3ccccc3)c2c1=O,-2.42%,inactive,–
O=C(c1cccs1)N1CCN(Cc2ccc3c(c2)OCO3)CC1,-2.72%,inactive,–
Cc1ccc2oc(=O)ccc2c1,1.36%,inactive,–
CCn1c(COc2ccc(OC)cc2)nnc1SCC(=O)Nc1cc(OC)ccc1OC,24.1%,inactive,–
COC(=O)[C@@H]1CC[C@H](C)[C@@H](c2ccc(C)cc2)N1C(=O)c1ccc(/C=N\OC[C@@H](O)COCc2ccco2)cc1,44.4%,–,16.9% [at 11.4 µM] (inactive)
CCOC(=O)c1cccc(NC(=O)C2CCCN(S(=O)(=O)c3cnc[nH]3)C2)c1 (stereo not drawn),5.88%,inactive,–
COC(=O)[C@@]1(Cc2ccc(F)cc2)[C@@H]2[C@@H](CC(=O)[C@H]2CC(=O)C(=O)N2CCCC2)CN1C(=O)c1ccccc1,18.8%,inactive,–
CN(C)C(=O)c1ccc(-c2cncnc2Nc2ccccc2)cc1,-2.37%,inactive,–
CC(C)(C)c1ccc(C(=O)NCCC(=O)NCc2ccco2)cc1,-0.34%,inactive,–
COc1ccc(-c2nnc(SC(=O)N3c4ccccc4Sc4ccccc43)o2)cc1,-13.7%,–,-19.2% [at 11.4 µM] (inactive)
C=C(C)COc1ccc(-c2n[nH]c(C)c2-c2ccccc2OC)c(O)c1,8.35%,31.6 µM (active),–
COC(=O)[C@@]1(C)C=C[C@@H](Cc2ccccc2)N1C(C)=O,15.2%,inactive,–
Cn1c(=O)c(-c2ccccc2)nc2cnc(N3CCNCC3)nc21,4.18%,inactive,–
CCCC[C@@H]1C[C@H]1C(NC(=O)c1ccc(-c2ccccc2)cc1)c1ccc(-c2ccccc2)cc1 (stereo partly drawn),1.42%,inactive,–
O=C(O)COc1nsnc1N1CCOCC1,-10.1%,inactive,–
CC(C)N(CCNC(=O)c1ccc(-n2c(=O)c(=O)[nH]c3ccccc32)cc1)C(C)C,-3.64%,inactive,–
COC(=O)c1ccc(/C=N\n2c(C)nnc2C)cc1,10.1%,inactive,–
O=C(COc1cccc(-n2cnnn2)c1)NCCC1=CCCCC1,-0.416%,inactive,–
Fc1ccc(-c2nnc3sc(-c4ccc5c(c4)OCO5)nn23)cc1,23.4%,inactive,–

Structure (SMILES),activation [1],Potency [2],activation [2]
COC(=O)CSC1=C(C#N)C(c2ccccc2OC)C(C(=O)OC)C(=O)N1 (stereo not drawn),-3.31%,–,-3.47% [at 11.4 µM] (inactive)
CCCn1c(C)nc2c(NCCCCN(CC)CC)nc(C)nc21,4.8%,inactive,–
Cc1ccc(S(=O)(=O)N2CCCC2CO)cc1 (stereo not drawn),-3.4%,–,-5.75% [at 11.4 µM] (inactive)
O=C(Cl)c1ccc([N+](=O)[O-])cc1,-6.7%,inactive,–
COc1cc(Cl)c(S(=O)(=O)n2cnc(C)c2)cc1Cl,12.1%,–,13.5% [at 11.4 µM] (inactive)
c1ccc(-c2nnc3n2NC(c2ccc4c(c2)OCO4)S3)cc1 (stereo not drawn),27.8%,25.1 µM (active),–
COC(=O)C1(Cc2ccccc2)C=C2C(=C(C)C(=O)C2C)CN1 (stereo not drawn),7.11%,inactive,–
C[C@H]1CC[C@H](C(=O)O)N[C@@H]1c1ccc(C#Cc2ccccc2)cc1,0.689%,–,0.128% [at 11.4 µM] (inactive)
OC(CCl)CCl,12.9%,inactive,–
CCC(C)n1[nH]c(=O)c2c(C)cc(C)nc21 (stereo not drawn),14.5%,inactive,–
CO[C@H]1COC(=O)[C@@H](OCc2ccccc2)/C=C\[C@H](C)[C@@H](OC)COC(=O)[C@H](OCc2ccccc2)/C=C\[C@@H]1C,-2.98%,–,-1.59% [at 11.4 µM] (inactive)
CN1CCC(CNC(=O)c2ccc(-n3c(=O)c(=O)[nH]c4ccccc43)cc2)CC1,-0.798%,inactive,–
Cn1nc(-c2ccc(N3CCOCC3)c(NC(=O)c3ccccc3)c2)c2ccccc2c1=O,29.3%,25.1 µM (active),–
Cc1ccc(C(=O)N2CCN(C3CCCCC3)CC2)s1,-11.9%,inactive,–
COC(=O)c1cn(-c2ccccc2)nc1-c1cccnc1,9.42%,inactive,–
C=C(C)COc1ccc(-c2n[nH]c(C)c2-c2ccccc2)c(O)c1,17.3%,inactive,–
Cc1cccc(C(=O)O)c1,12.6%,inactive,–
COC(=O)[C@@H]1CC[C@H](C)[C@@H](c2ccc(C)cc2)N1C(=O)c1ccc(/C=N\O[C@@H](C)c2cn([C@H](CO)Cc3ccccc3)nn2)cc1,9.66% and 5.24%,–,0.181% [at 11.4 µM] (inactive) and 4.03% [at 11.4 µM] (inactive)
CC(=O)OCC(=O)[C@@]1(O)CC[C@@H]2[C@H]3CCC4=CC(=O)C=C[C@]4(C)[C@]3(F)[C@@H](O)C[C@@]21C,-1.34%,inactive,–
COC(=O)C1(C)C=CC2(CCCCC2)N1C(C)=O (stereo not drawn),19.4%,inactive,–
CC(C)CCn1c(CN(C)Cc2ccccc2)nc2c1c(=O)n(C)c(=O)n2C,3.87%,inactive,–
Oc1ccc(Cl)cc1/C=N/c1nc2ccccc2[nH]1,6.32%,–,0.206% [at 11.4 µM] (inactive)
